The nature of experiment [1]: qHTS drug screen for cell cycle checkpoint inhibitors in PARPi-resistant BRCA-mutant ovarian cancer cell lines. (AID 1963452). The note with it: PEO1/OlaR viability, CellTiter-Glo luminescence, 96 h, stronger effect = lower value. The procedure, abridged: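 PEO1, PEO4 and PEO1/OlaR ovarian cancer cells, 600 per well, exposed 96 h at 37C to a dilution series. Viability read by CellTiter-Glo luminescence, normalized to DMSO and empty wells; activity summarized as Z-AUC.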
A general note: qHTS replaces the single test concentration by a dilution series.

Experiment [2] in a line: qHTS for identification of novel therapeutic agents for treatment of microphthalmiaassociated transcription factor (MiT) renal cell carcinoma (RCC) (AID 1963991). Note: potency is the fitted concentration of half-maximal effect. The conditions noted are these: CellTiter-Glo, 48 h; for Potency: active = Z-AUC below -0.8 in all three lines; for z-score: stronger effect = lower value. The procedure, abridged: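 Three TFE3-fusion RCC cell lines (UOK109, UOK124, UOK145), 500 cells/well, were exposed to the 1912-compound MIPE 4.0 library for 48 hours at 37 C. Viability was read by CellTiter-Glo luminescence, normalised to DMSO (100%) and empty wells (0%), with 11-concentration curve fits.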

In experiment [3] the test system is 3D7. Put plainly: qHTS profiling for inhibitors of Plasmodium falciparum proliferation (AID 504749; active = well fitted inhibition curve with a large enough effect;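 note: 0% = DMSO vehicle and full inhibition = artemisinin control; nearly all actives have a fitted effect of over 60% in size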). The conditions noted are these: P. falciparum in erythrocytes, SYBR Green DNA, 72 h; series mostly up to 28.7 µM. The procedure, abridged: (§1)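 SYBR Green fluorescence (ex 485 nm, em 535 nm) reports parasite DNA after 72 h compound exposure of infected red cells at 0.3% parasitemia, 2.5% hematocrit; signal normalized to 0.29 uM artemisinin and vehicle wells.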

Experiment [4] concerns 7G8. The experiment is described as above. The conditions noted are these: P. falciparum in erythrocytes, SYBR Green DNA, 72 h; series mostly up to 28.7 µM. In short, it runs like this: as §1
Experiment [5] concerns AA1029. The experiment is described as above. The note with it: P. falciparum in erythrocytes, SYBR Green DNA, 72 h; series mostly up to 28.7 µM. The procedure, abridged:
as §1

In experiment [6] the test system is AS120. The description is as above. The conditions noted are these: P. falciparum in erythrocytes, SYBR Green DNA, 72 h; series mostly up to 28.7 µM. The procedure, abridged:
as §1

Experiment [7] deals with ATS189. The experiment is described as above. The note with it: P. falciparum in erythrocytes, SYBR Green DNA, 72 h; series mostly up to 28.7 µM. The procedure, abridged:
as §1

The test system of experiment [8] is ATS95. Described as above. The note with it: P. falciparum in erythrocytes, SYBR Green DNA, 72 h; series mostly up to 28.7 µM. The procedure, abridged:
as §1

Where [9] appears, read: measured here: PEO1 parental Z-AUC.
The mark [10] stands for this setting: TFE3-RCC UOK109 viability, measured here: UOK109 Z-AUC.
The mark [11] stands for this setting: TFE3-RCC viability, measured here: UOK124 Z-AUC.
[12] abbreviates: TFE3-RCC viability, measured here: UOK145 Z-AUC.

Results filed as inconclusive are left out. Calls of active or inactive are those of the source. Unless noted, calls come from the whole dose curve.

In the case of `O=C1CSC(=O)N1C(CCc1ccncc1)COc1ccc(-c2cccc([N+](=O)[O-])c2)cc1` (stereo not given), the figures for the Z-AUC in experiment [1], in experiment [1] (setting [9]) and in experiment [1] (measured here: PEO4 Z-AUC) were 0.623 (inactive), -0.739 and 0.104, respectively.

In the case of `CCOc1cc2ncc(C#N)c(Nc3ccc(OCc4ccccn4)c(Cl)c3)c2cc1NC(=O)C=CCN(C)C`, the Potency in experiment [2] (TFE3-RCC UOK109 viability) is 16.6 nM (active). For the same compound, the values for the z-score in experiment [2] (setting [10]), in experiment [2] (setting [11]) and in experiment [2] (setting [12]) were -2.6, -0.947 and -1.43, respectively.

`Cc1ccc(O)c(C(CCN(C(C)C)C(C)C)c2ccccc2)c1` (stereo not given): the values for the z-score in experiment [2] (setting [10]), in experiment [2] (setting [11]) and in experiment [2] (setting [12]) were 0.603, 0.794 and 0.77, respectively.

On to `N#Cc1c(NC(=O)c2cccc3ccccc23)sc2c1CCCC2`, for which the Z-AUC is -0.477 (inactive) in experiment [1], -0.695 in experiment [1] (setting [9]) and -0.753 in experiment [1] (measured here: PEO4 Z-AUC). The Potency in experiment [2] (TFE3-RCC UOK109 viability) is 833 nM (active). The z-score was -1.37 in experiment [2] (setting [10]), -1.52 in experiment [2] (setting [11]) and -1.31 in experiment [2] (setting [12]).

With `COc1ccc(Nc2nccc(NCCO)n2)cc1`, the Z-AUC in experiment [1] is 1.22 (inactive); in experiment [1] (setting [9]) it was 0.748; in experiment [1] (measured here: PEO4 Z-AUC), 0.763.

On to `COc1ccc(Nc2cc(-c3cnc(N)nc3)nc(N3CCOCC3)n2)cn1`, for which the Z-AUC in experiment [1] is 0.44 (inactive); in experiment [1] (setting [9]), -0.145; in experiment [1] (measured here: PEO4 Z-AUC) it was 0.339. Further, the Potency in experiment [2] (TFE3-RCC UOK109 viability) was 526 nM (active). Further, the z-score in experiment [2] (setting [10]) is -1.16; in experiment [2] (setting [11]), -2.53; in experiment [2] (setting [12]), -2.08.

Regarding `COC1=C(OC)C(=O)C(CC=C(C)CCC=C(C)CCC=C(C)CCC=C(C)CCC=C(C)CCC=C(C)CCC=C(C)CCC=C(C)CCC=C(C)CCC=C(C)C)=C(C)C1=O`, the z-score stood at 0.576 in experiment [2] (setting [10]), 0.211 in experiment [2] (setting [11]) and 0.661 in experiment [2] (setting [12]).

For `NC[C@H]1O[C@H](O[C@H]2[C@@H](O)[C@@H](O[C@H]3O[C@H](CO)[C@@H](O)[C@H](N)[C@@H]3O)[C@H](N)C[C@@H]2N)[C@H](N)C[C@H]1O`, the values for the z-score in experiment [2] (setting [10]), in experiment [2] (setting [11]) and in experiment [2] (setting [12]) were 2.03, 0.18 and 1.86, respectively.

As to `OCC(O)C(O)C(O)CO` (stereo not given), the results for the z-score in experiment [2] (setting [10]), in experiment [2] (setting [11]) and in experiment [2] (setting [12]) were 0.353, 0.172 and 0.47, respectively. Also, the Potency result in experiment [3], in experiment [4], in experiment [5], in experiment [6], in experiment [7] and in experiment [8] was “inactive” throughout.

`C[C@H](CCC(=O)O)[C@H]1CC[C@H]2[C@@H]3[C@H](O)C[C@@H]4C[C@H](O)CC[C@]4(C)[C@@H]3CC[C@]12C`: the z-score in experiment [2] (setting [10]) stood at 0.305; in experiment [2] (setting [11]), 0.277; in experiment [2] (setting [12]) it was 0.171.

`CCCCCCCCCCCCCCCC(=O)OC[C@@H](NC(=O)C(Cl)Cl)[C@H](O)c1ccc([N+](=O)[O-])cc1`: the results for the z-score in experiment [2] (setting [10]), in experiment [2] (setting [11]) and in experiment [2] (setting [12]) were 1.8, 0.082 and 0.929, respectively.

On to `O=C(C=CC=Cc1ccc2c(c1)OCO2)N1CCCCC1`, for which the z-score was 0.531 in experiment [2] (setting [10]), 0.306 in experiment [2] (setting [11]) and 0.432 in experiment [2] (setting [12]).

With `C[C@H]1C[C@H]2[C@@H]3CCC4=CC(=O)C=C[C@]4(C)[C@@H]3C(=O)C[C@]2(C)[C@@]1(O)C(=O)CO`, the z-score came out at 0.188 in experiment [2] (setting [10]), 0.279 in experiment [2] (setting [11]) and 1.74 in experiment [2] (setting [12]).

With `OCCN1C[C@H](O)[C@@H](O)[C@H](O)[C@@H]1CO`, the z-score in experiment [2] (setting [10]) stood at 0.705; in experiment [2] (setting [11]), 0.522; in experiment [2] (setting [12]), 1.03.

Turning to `COc1ccc(C[C@@H](C)[C@@H](C)Cc2ccc(OC)c(OC)c2)cc1OC`, the results for the Z-AUC in experiment [1], in experiment [1] (setting [9]) and in experiment [1] (measured here: PEO4 Z-AUC) were 0.193 (inactive), -0.135 and 0.0624, respectively.

Source of the values: PubChem BioAssay (NCATS).
